Results published in PubChem BioAssay AID624305 (National Center for Advancing Translational Sciences (NCATS), 2012).
Records with an inconclusive call do not appear. A number with no mark means an inactive call. Activity calls are given as the source filed them. Calls come from the whole dose curve; as a rule, active = well fitted activation curve with a large enough effect; inconclusive = small, poorly fitted or top-dose-only effect; inactive = no such curve, though single readings can be large or run the other way.

Test: qHTS assay for re-activators of p53 using a Luc reporter: Hit Validation; note: nearly all actives have a fitted effect of over 75% in size; for activation: 0% is about no effect
Details: p53-responsive luciferase reporter cells, luminescence, H1299 line expressing heat-sensitive Ala138Val p53; series mostly up to 46.1 µM; activation: at the top concentration
How it was run: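 H1299 (p53-null) cells stably carrying p53-A138V and a BP100-luciferase reporter, 1000 cells/well, treated 24 h at 37 deg C. Compounds at several concentrations, 1:5 dilution; nocodazole control; luminescence read after 10 min with detection reagent.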
Potency is the fitted concentration of half-maximal effect.

Structure (SMILES)	activation [%]	Potency
COc1ccccc1-c1c(C)nn2c(C)c(C(C)=O)cnc12	-1.56	
Cc1cccc(-n2nc([N+](=O)[O-])c(=NC3CCN(Cc4ccccc4)CC3)n2O)c1	19.8	
CN1CCN(C2=C(Cl)C(=O)N(Cc3ccccc3)C2=O)CC1	32.3	
COCc1[nH]nc2c1C(c1cccc(OC)c1)C(C#N)=C(N)O2 (stereo not drawn)	-18.2	
Cc1ccc(NC(=O)C2CCCO2)cc1[N+](=O)[O-] (stereo not drawn)	12	
CCc1ccc2[nH]c(=O)c(CN(CCN3CCCC3)C(=O)NC3CCCCC3)cc2c1	4.17	
CCOc1cc(S(=O)(=O)NC2CCCCCC2)ccc1F	-12.5	
COc1cc(NC(=O)C(C)C)ccc1NC(=O)c1ccco1		7.31 µM (active)
Cc1ccc(NC(CC(=O)c2ccccc2)c2ccc(F)cc2)cc1 (stereo not drawn)	25.5	
O=C(NCCCNC1CCCCC1)c1ccc(/C=N/O)nc1	19.3	
CC(C)C(=O)NC(c1cccs1)c1cc([N+](=O)[O-])c2cccnc2c1O (stereo not drawn)	-2.08	
N#C/C(=C/c1ccccc1[N+](=O)[O-])c1nc(C2CC2)cs1		5.8 µM (active)
O=[N+]([O-])c1ccc(NC(=S)NCCc2ccc(F)cc2)cc1	-18.8	
CC(Cc1ccccc1)NC(=O)c1ccc([N+](=O)[O-])cc1 (stereo not drawn)		2.59 µM (active)
Cc1noc(C)c1COc1ccc(C(=O)NCCOc2ccccc2)cc1	25	
Fc1ccccc1/C=C/c1ccc2ccccc2n1		0.731 µM (active)
Clc1ccc(-c2cn3cc(Br)ccc3n2)cc1Cl		0.206 µM (active)
Cc1cc(NC(=O)c2c(F)c(F)c(F)c(F)c2F)no1	13	
COc1ccc(C(=O)C(CN2CCCC2)c2ccccc2)cc1 (stereo not drawn)	-30.7	

Structure (SMILES)	activation [%]	Potency
COC(=O)c1ccc(-c2nc(-c3cccs3)no2)cc1		0.146 µM (active)
Cc1cc(C(=O)COC(=O)c2ccc(O)cc2)c(C)n1CC(F)(F)F		20.6 µM (active)
Cc1ccc(NC(=S)NCC2CCCO2)c(OC(F)F)c1 (stereo not drawn)	30.7	
Cc1cc(C)cc(NC(=O)c2sc3nc(C)cc(C)c3c2N)c1		11.6 µM (active)
COCCSc1ccccc1C(=O)Nc1cc(C)ccn1	20.8	
O=C(CCS(=O)(=O)c1ccccc1)Nc1ccc(-c2nc3ccccc3s2)cc1		0.651 µM (active)
Cc1ccc(C)n1-c1cccc(NC(=O)c2ccccc2)c1	14.1	
CCN(CC)C(=O)CSc1ncnc2c(-c3cccs3)nsc12	20.3	
C/C(=N\NC(=O)c1cc(C)nc2ccccc12)c1ccccn1		16.4 µM (active)
NNC(=O)c1cccc(O)c1	0	
O=C(Nc1ccc2c(c1)OCO2)c1cc(Cl)ccn1		4.61 µM (active)
COc1ccc2cnn(CCOc3ccccc3)c(=O)c2c1OC		1.03 µM (active)
C1=C(CCNc2ncnc3nc[nH]c23)CCCC1		1.64 µM (active)
O=C(CCS(=O)(=O)c1ccccc1)Nc1nc2c(s1)CCCC2	24.5	
Clc1ccc(-c2nnc(N3CCCC3)nn2)cc1		0.731 µM (active)
Cc1cc(C(=O)Nc2nc3c(s2)CCCC3)cs1		0.231 µM (active)
O=C(c1ccc(N2CCN(S(=O)(=O)c3ccccc3)CC2)c([N+](=O)[O-])c1)N1CCOCC1	17.2	
COc1cc(N/N=C/c2ccccc2O)ncn1		25.9 µM (active)
CCCCc1ccc(NC(=S)N2CCCC(CO)C2)cc1 (stereo not drawn)		0.651 µM (active)
